Measured values reported in PubChem BioAssay AID651864 (Broad Institute, 2012).
Measured potencies and affinities stand elsewhere. Active and inactive are the calls of the source. No rule for the calls is given here.

Assay: HeLa cell cytotoxicity, dose response, cytotoxicity control, 24 h, plate reader, powder samples, set 3 (AID 651864)
Details: HeLa viability, CellTiter-Glo ATP luminescence; series mostly up to 80 µM
In the case of `CCCCn1nnnc1NCc1ccc(N2CCCC2)cc1`, the outcome is reported as “inactive”.
For `O=C(Cc1ccccc1OC(F)(F)F)NC1CCCC1`, the outcome was “inactive”.
With `O=C(Cc1cccc(OC(F)(F)F)c1)NC1CCCC1` the outcome was “inactive”.
For `CCn1nnnc1NCc1cccc(OC)c1`, the outcome was “inactive”.
In the case of `CCn1nnnc1NCc1ccccc1N1CCCC1`, the outcome is reported as “inactive”.
For `CCn1nnnc1NCc1ccc(N2CCCCC2)cc1`, the outcome was “inactive”.
For `CC(C)NC(=O)Cc1ccc(-c2ccccc2)cc1`, the outcome was “inactive”.
For `COc1ccc(CC(=O)NC2CCCC2)cc1`, the outcome was “inactive”.
With `Cc1ccc(Cn2nnnc2NCc2ccc(N3CCCC3)cc2)cc1` the outcome was “inactive”.
For `O=C(Cc1ccc(-c2ccccc2)cc1)NC1CCOCC1`, the outcome was “inactive”.
With `CCCn1nnnc1NCc1ccccc1Cl` the outcome was “inactive”.
In the case of `CCn1nnc(NCc2ccc(C)cc2)n1`, the outcome is reported as “inactive”.
In the case of `c1ccc(Cn2nnnc2NCc2ccc(N3CCCC3)cc2)cc1`, the outcome is reported as “inactive”.
For `CS(=O)(=O)c1ccc(CC(=O)NC2CCCC2)cc1`, the outcome was “inactive”.
For `O=C(Cc1ccccc1F)NC1CCCC1`, the outcome was “inactive”.
For `CCn1nnnc1CCc1ccc(N2CCCC2)cc1`, the outcome was “inactive”.
In the case of `CCCn1nnnc1NCc1ccc(C(C)C)cc1`, the outcome is reported as “inactive”.
In the case of `O=C(Cc1ccc(-c2ccccc2)cc1)NC1CC1`, the outcome is reported as “inactive”.
In the case of `c1ccc(-n2nnnc2NCc2ccc(N3CCCC3)cc2)cc1`, the outcome is reported as “inactive”.
In the case of `O=C(Cc1ccccc1Cl)NC1CCCC1`, the outcome is reported as “inactive”.
With `O=C(Cc1ccc(-c2ccccc2)cc1)NC1CCC1` the outcome was “inactive”.
In the case of `O=C(Cc1cccc(F)c1)NC1CCCC1`, the outcome is reported as “inactive”.
For `CC(C)c1ccc(CNc2nnnn2C)cc1`, the outcome was “inactive”.
In the case of `O=C(Cc1ccc(-c2ccccc2)cc1)NC1CCCC1`, the outcome is reported as “inactive”.
In the case of `CCn1nnnc1NCc1ccc(C(C)C)cc1`, the outcome is reported as “inactive”.
With `CCn1nnnc1NCc1ccc(N2CCCC2)cc1` the outcome was “inactive”.
In the case of `Cn1nnnc1NCc1ccc(N2CCCC2)cc1`, the outcome is reported as “inactive”.
In the case of `CC(C)(C)OC(=O)N1CC(NC(=O)Cc2ccc(-c3ccccc3)cc2)C1`, the outcome is reported as “inactive”.
For `CCn1nnnc1NCc1cccc(N2CCCC2)c1`, the outcome was “inactive”.
In the case of `O=C(NCc1ccc(-c2ccccc2)cc1)C1CCCC1`, the outcome is reported as “inactive”.
In the case of `Cc1ccccc1CC(=O)NC1CCCC1`, the outcome is reported as “inactive”.
With `Fc1ccc(Cn2nnnc2NCc2ccc(N3CCCC3)cc2)cc1` the outcome was “inactive”.
With `O=C(Cc1ccccc1C(F)(F)F)NC1CCCC1` the outcome was “inactive”.
For `CC1(NC(=O)Cc2ccc(-c3ccccc3)cc2)COC1`, the outcome was “inactive”.
